# Experimental data taken from PubChem BioAssay (Tox21).
# Values without a mark were called inactive. Results filed as inconclusive are left out. Calls of active or inactive are those of the source. Calls come from the whole dose curve.
# Experiment: G protein-coupled receptor (GPCR) small molecule agonists, calcium flux assay: HEK293 wild type cell line counter screen (AID 1920065)
# Conditions: HEK293 WT calcium flux, fluorescence, agonist mode; series mostly up to 57.6 µM; activation: at the top concentration
# Summary of the method: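 Calcium-sensitive dye, loaded 1 h at 37 C into cells cultured 18 h, reports compound-evoked calcium release as fluorescence (Ex/Em 480/540), measured over 3 min. Agonist mode; 15-point titrations, triplicate.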
# % is set by controls: 0 for no effect and ±100 for the full control effect.
Compound,activation,Potency
Nc1cccc2c(N)cccc12,3.2%,–
O=C(OC[C@H]1O[C@@H](OC(=O)c2cc(O)c(O)c(OC(=O)c3cc(O)c(O)c(O)c3)c2)[C@H](OC(=O)c2cc(O)c(O)c(OC(=O)c3cc(O)c(O)c(O)c3)c2)[C@@H](OC(=O)c2cc(O)c(O)c(OC(=O)c3cc(O)c(O)c(O)c3)c2)[C@@H]1OC(=O)c1cc(O)c(O)c(OC(=O)c2cc(O)c(O)c(O)c2)c1)c1cc(O)c(O)c(OC(=O)c2cc(O)c(O)c(O)c2)c1,0.5% [at 11.8 µM],–
COC(=O)CC(C)CCC=C(C)C (stereo not given),-0.211%,–
CC(C)n1nc(-c2cc3cc(O)ccc3[nH]2)c2c(N)ncnc21,0.691% [at 26.5 µM],–
CNCc1ccc(NC(=O)c2c[nH]c3c2C(=O)CCC3)cc1,-1.59%,–
CCOC(=O)COc1ccc2c(C)c(CCN(CC)CC)c(=O)oc2c1Cl,-0.0671% [at 26.5 µM],–
Cc1cccc(C)c1NC(=O)CN1CCN(CCCC(c2ccc(F)cc2)c2ccc(F)cc2)CC1,0.0183% [at 26.5 µM],–
O=C(Nc1cccc([N+](=O)[O-])c1)c1cc2ccccc2cc1O,12.2%,–
COc1ccccc1N1CCN(CC(O)COc2cccc3ccccc23)CC1 (stereo not given),-0.484% [at 26.5 µM],–
CC(CN)CC(C)(C)CCN (stereo not given),1.43% [at 150 µM],–
Cc1cc(NC(=O)C(=O)O)cc(C)c1Oc1ccc(O)c2c1CCC2,-0.931%,–
OCCCS,-1.33%,–
Cc1cc(=O)oc2cc(N(C)C)ccc12,-0.805%,–
CCCCCOc1ccccc1/C(=C\SC)n1ccnc1,0.0154% [at 26.5 µM],–
CC[C@H]1CC[C@H](NCc2cc3c(cc2OC)[C@H]2C[C@H]2C(=O)N3C)[C@H](c2ccccc2)N1,-0.533%,–
C=CC(=O)OCC1CC2CC1C1CCC(COC(=O)C=C)C21 (stereo not given),-1.17%,–
CCc1c(C(=O)NN2CCCCC2)nn(-c2ccc(Cl)cc2Cl)c1-c1ccc(Br)cc1,0.603%,–
COC(=O)c1nc(Cl)c(Cl)nc1N,1.82% [at 26.5 µM],–
c1cc(OCC2CO2)cc(OCC2CO2)c1 (stereo not given),-0.249%,–
C=CC(=O)OCCCCCCOC(=O)C=C,–,inactive

Compound,activation,Potency
CCCCNCCCC,-0.48%,–
O=C(c1ccc(F)cc1)C1CCN(CCn2c(=S)[nH]c3ccccc3c2=O)CC1,0.258% [at 26.5 µM],–
Clc1ccc(Cn2c(CN3CCCC3)nc3ccccc32)cc1,-0.16% [at 26.5 µM],–
CCC(C)(C)c1ccc(CC(C)CN2C[C@@H](C)O[C@@H](C)C2)cc1 (stereo not given in full),-0.47% [at 26.5 µM],–
CCCCCCCCCCCCCCCCCCCl,0.281% [at 5.23 µM],–
Cc1cc(Nc2ccc(O)cc2)ccc1N,0.0903%,–
c1cc(CN2CCCCC2)cc(OCCCNc2nc3ccccc3s2)c1,4.09% [at 26.5 µM],–
COC(=O)C1=C(C)NC(C)=C(C(=O)O[C@@H]2CCCN(Cc3ccccc3)C2)[C@@H]1c1cccc([N+](=O)[O-])c1,-0.126% [at 26.5 µM],–
O=[N+]([O-])c1ccc(O/N=C/c2cc(Br)c(O)c(Br)c2)c([N+](=O)[O-])c1,5.09%,–
CCCCCCC(C)OC(=O)COc1nc(F)c(Cl)c(N)c1Cl (stereo not given),-2.06%,–
CC(O)C#CC(C)O (stereo not given),-1.64%,–
COC(=O)C1=C(C)NC(COC(N)=O)=C(C(=O)OC(C)C)C1c1cccc(Cl)c1Cl (stereo not given),-0.0365% [at 26.5 µM],–
c1ccc(Cc2ccccc2)cc1,-0.934%,–
O=C(Nc1ccc(Cl)cc1)Nc1ccc(Cl)c(C(F)(F)F)c1,-0.0219% [at 26.5 µM],–
S=c1[nH]c2ccccc2s1,-1.84%,–
Oc1c(I)cc(Cl)c2cccnc12,–,inactive
CCN(CC)CCNc1ccc(CO)c2sc3ccccc3c(=O)c12,-0.345% [at 26.5 µM],–
CCOc1ccc(N=Nc2ccc(/C=C/c3ccc(N=Nc4ccc(OCC)cc4)cc3S(=O)(=O)O)c(S(=O)(=O)O)c2)cc1,-0.075%,–
CN(C)CCCN1c2ccccc2Sc2ccc(C(F)(F)F)cc21,2.78% [at 26.5 µM],–
CCCCCC[C@@H](O)C/C=C\CCCCCCCC(=O)O,0.794%,–

# Experiment: p53 small molecule agonists, cell-based qHTS assay with human liver microsomes (AID 1963577);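 note: p53 response element beta-lactamase reporter cells with liver microsomes plus NADPH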
# Conditions: HCT-116 p53RE-bla with human liver microsomes, ratio, 16 h; series mostly up to 66 µM; activation: at the top concentration
# Summary of the method: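 Reporter activation was measured by LiveBLAzer fluorescence intensity in p53RE-bla cells, which had been exposed to compounds for 16 h at 37 C alongside 0.5 mg/mL human liver microsomes and 0.5 mg/mL NADPH (final concentrations).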
row,Compound,activation
1,Nc1cccc2c(N)cccc12,-5.56%
2,COC(=O)c1nc(Cl)c(Cl)nc1N,3.34% [at 30.3 µM]
3,CCCCNCCCC,-0.505%

# Experiment: p53 small molecule agonists, cell-based qHTS assay with rat liver microsomes (AID 1963578); note: potency is the fitted concentration of half-maximal effect
# Conditions: HCT-116 p53RE-bla, beta-lactamase ratio, 16 h; series mostly up to 66 µM; activation: at the top concentration
# Summary of the method: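 Compound in DMSO added to p53RE-bla cells 5 h post-plating; rat microsomes/NADPH 0.5 mg/mL final; 16 h, 37 C; LiveBLAzer 2 h RT.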
Compound,activation,Potency
O=C(OC[C@H]1O[C@@H](OC(=O)c2cc(O)c(O)c(OC(=O)c3cc(O)c(O)c(O)c3)c2)[C@H](OC(=O)c2cc(O)c(O)c(OC(=O)c3cc(O)c(O)c(O)c3)c2)[C@@H](OC(=O)c2cc(O)c(O)c(OC(=O)c3cc(O)c(O)c(O)c3)c2)[C@@H]1OC(=O)c1cc(O)c(O)c(OC(=O)c2cc(O)c(O)c(O)c2)c1)c1cc(O)c(O)c(OC(=O)c2cc(O)c(O)c(O)c2)c1,-4% [at 13.6 µM],–
COC(=O)CC(C)CCC=C(C)C (stereo not given),0.535%,–
CC(C)n1nc(-c2cc3cc(O)ccc3[nH]2)c2c(N)ncnc21,-9.25% [at 30.3 µM],–
CNCc1ccc(NC(=O)c2c[nH]c3c2C(=O)CCC3)cc1,-0.592%,–
CCOC(=O)COc1ccc2c(C)c(CCN(CC)CC)c(=O)oc2c1Cl,0.376% [at 30.3 µM],–
Cc1cccc(C)c1NC(=O)CN1CCN(CCCC(c2ccc(F)cc2)c2ccc(F)cc2)CC1,-2.49% [at 30.3 µM],–
O=C(Nc1cccc([N+](=O)[O-])c1)c1cc2ccccc2cc1O,-0.0722%,–
COc1ccccc1N1CCN(CC(O)COc2cccc3ccccc23)CC1 (stereo not given),-1.42% [at 30.3 µM],–
CC(CN)CC(C)(C)CCN (stereo not given),-3.22% [at 173 µM],–
Cc1cc(NC(=O)C(=O)O)cc(C)c1Oc1ccc(O)c2c1CCC2,0.113%,–
OCCCS,0.482%,–
Cc1cc(=O)oc2cc(N(C)C)ccc12,56.7%,–
CCCCCOc1ccccc1/C(=C\SC)n1ccnc1,-0.506% [at 30.3 µM],–
CC[C@H]1CC[C@H](NCc2cc3c(cc2OC)[C@H]2C[C@H]2C(=O)N3C)[C@H](c2ccccc2)N1,-4.43%,–
C=CC(=O)OCC1CC2CC1C1CCC(COC(=O)C=C)C21 (stereo not given),-2.54%,–
CCc1c(C(=O)NN2CCCCC2)nn(-c2ccc(Cl)cc2Cl)c1-c1ccc(Br)cc1,-8.98%,–
c1cc(OCC2CO2)cc(OCC2CO2)c1 (stereo not given),3.96%,–
C=CC(=O)OCCCCCCOC(=O)C=C,–,inactive
O=C(c1ccc(F)cc1)C1CCN(CCn2c(=S)[nH]c3ccccc3c2=O)CC1,-1.75% [at 30.3 µM],–

Compound,activation,Potency
Clc1ccc(Cn2c(CN3CCCC3)nc3ccccc32)cc1,1.5% [at 30.3 µM],–
CCC(C)(C)c1ccc(CC(C)CN2C[C@@H](C)O[C@@H](C)C2)cc1 (stereo not given in full),-0.324% [at 30.3 µM],–
CCCCCCCCCCCCCCCCCCCl,2.88% [at 5.99 µM],–
Cc1cc(Nc2ccc(O)cc2)ccc1N,-1.8%,–
c1cc(CN2CCCCC2)cc(OCCCNc2nc3ccccc3s2)c1,-0.811% [at 30.3 µM],–
COC(=O)C1=C(C)NC(C)=C(C(=O)O[C@@H]2CCCN(Cc3ccccc3)C2)[C@@H]1c1cccc([N+](=O)[O-])c1,0.492% [at 30.3 µM],–
O=[N+]([O-])c1ccc(O/N=C/c2cc(Br)c(O)c(Br)c2)c([N+](=O)[O-])c1,0.0559%,–
CCCCCCC(C)OC(=O)COc1nc(F)c(Cl)c(N)c1Cl (stereo not given),1.06%,–
CC(O)C#CC(C)O (stereo not given),13.8%,–
COC(=O)C1=C(C)NC(COC(N)=O)=C(C(=O)OC(C)C)C1c1cccc(Cl)c1Cl (stereo not given),–,19.9 µM (active)
c1ccc(Cc2ccccc2)cc1,1.83%,–
O=C(Nc1ccc(Cl)cc1)Nc1ccc(Cl)c(C(F)(F)F)c1,-5.56% [at 30.3 µM],–
S=c1[nH]c2ccccc2s1,4.26%,–
Oc1c(I)cc(Cl)c2cccnc12,–,inactive
CCN(CC)CCNc1ccc(CO)c2sc3ccccc3c(=O)c12,19.3% [at 30.3 µM],–
CCOc1ccc(N=Nc2ccc(/C=C/c3ccc(N=Nc4ccc(OCC)cc4)cc3S(=O)(=O)O)c(S(=O)(=O)O)c2)cc1,-3.56%,–
CN(C)CCCN1c2ccccc2Sc2ccc(C(F)(F)F)cc21,0.854% [at 30.3 µM],–
CCCCCC[C@@H](O)C/C=C\CCCCCCCC(=O)O,5.12%,–
